Results published in PubChem BioAssay.
Active and inactive are the calls of the source.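 Rule for the calls, unless noted: active = inhibition above the screen-wide mean plus 3 SD, about 51%; inactive = the rest.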

Columns and labels:
[1] = inhibitors of CD8+ T cell-vesicle binding, pilot screen, LFA-1/ICAM-1 modulator project, MLPCN validation set, flow cytometry (AID 2523;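 active = response below a set limit, under 55% cells CD8-positive and vesicle-bound, and CD8 cells' 90th-percentile brightness under 279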;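 for vesicle binding response: mean PE anti-B7-1 fluorescence of CD8+ cells relative to row control; 100% = QL9-loaded vesicles with DMSO vehicle in the same plate row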); details: 2C mouse CD8+ T cells, at 7 µM, stronger effect = lower value; double positive events: measured here: CD8+/vesicle+ event percentage
[2] = target: Integrin beta-1 (Homo sapiens) + Integrin alpha-4 (Homo sapiens) (UniProt P13612+P05556); experiment: inhibition of HUTS-21 binding to VLA-4, pilot screen, VLA-4 allosteric modulator project, U937 cells, HUTS-21 mAb, flow cytometry, validation set (AID 2674;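 active = inhibition above 50%, about 3 SD of the validation set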;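 note: antibody binding induced by the VLA-4 ligand LDV present at three times its Kd; 0% = LDV ligand with antibody and no compound and 100% = antibody without LDV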); details: HUTS-21 LIBS mAb binding, at 6.7 µM, stronger effect = higher value, binding induced by LDV ligand
Integrin beta-1 (Homo sapiens) + Integrin alpha-4 (Homo sapiens), sequence (P05556 whole entry, looked up): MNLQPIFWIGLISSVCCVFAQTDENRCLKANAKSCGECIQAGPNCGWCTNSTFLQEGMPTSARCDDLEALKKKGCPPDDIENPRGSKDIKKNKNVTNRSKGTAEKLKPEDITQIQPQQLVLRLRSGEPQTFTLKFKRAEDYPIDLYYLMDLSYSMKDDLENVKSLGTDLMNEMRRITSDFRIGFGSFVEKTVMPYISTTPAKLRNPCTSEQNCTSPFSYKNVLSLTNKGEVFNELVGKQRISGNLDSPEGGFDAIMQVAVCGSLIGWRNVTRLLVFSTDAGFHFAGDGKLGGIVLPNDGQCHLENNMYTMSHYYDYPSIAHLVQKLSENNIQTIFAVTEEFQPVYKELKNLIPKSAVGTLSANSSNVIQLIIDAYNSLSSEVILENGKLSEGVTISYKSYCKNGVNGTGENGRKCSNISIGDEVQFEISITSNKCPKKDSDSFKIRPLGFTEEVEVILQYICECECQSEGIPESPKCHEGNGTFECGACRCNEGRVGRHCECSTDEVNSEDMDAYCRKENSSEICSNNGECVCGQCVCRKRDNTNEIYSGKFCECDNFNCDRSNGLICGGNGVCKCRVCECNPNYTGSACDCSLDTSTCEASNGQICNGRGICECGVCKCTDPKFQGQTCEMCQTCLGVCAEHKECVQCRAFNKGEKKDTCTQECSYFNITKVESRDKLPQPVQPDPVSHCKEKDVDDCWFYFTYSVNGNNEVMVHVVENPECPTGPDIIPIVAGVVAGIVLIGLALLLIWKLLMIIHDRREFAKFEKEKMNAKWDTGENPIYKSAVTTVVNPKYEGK
Integrin beta-1 (Homo sapiens) + Integrin alpha-4 (Homo sapiens), sequence (P13612 whole entry, looked up): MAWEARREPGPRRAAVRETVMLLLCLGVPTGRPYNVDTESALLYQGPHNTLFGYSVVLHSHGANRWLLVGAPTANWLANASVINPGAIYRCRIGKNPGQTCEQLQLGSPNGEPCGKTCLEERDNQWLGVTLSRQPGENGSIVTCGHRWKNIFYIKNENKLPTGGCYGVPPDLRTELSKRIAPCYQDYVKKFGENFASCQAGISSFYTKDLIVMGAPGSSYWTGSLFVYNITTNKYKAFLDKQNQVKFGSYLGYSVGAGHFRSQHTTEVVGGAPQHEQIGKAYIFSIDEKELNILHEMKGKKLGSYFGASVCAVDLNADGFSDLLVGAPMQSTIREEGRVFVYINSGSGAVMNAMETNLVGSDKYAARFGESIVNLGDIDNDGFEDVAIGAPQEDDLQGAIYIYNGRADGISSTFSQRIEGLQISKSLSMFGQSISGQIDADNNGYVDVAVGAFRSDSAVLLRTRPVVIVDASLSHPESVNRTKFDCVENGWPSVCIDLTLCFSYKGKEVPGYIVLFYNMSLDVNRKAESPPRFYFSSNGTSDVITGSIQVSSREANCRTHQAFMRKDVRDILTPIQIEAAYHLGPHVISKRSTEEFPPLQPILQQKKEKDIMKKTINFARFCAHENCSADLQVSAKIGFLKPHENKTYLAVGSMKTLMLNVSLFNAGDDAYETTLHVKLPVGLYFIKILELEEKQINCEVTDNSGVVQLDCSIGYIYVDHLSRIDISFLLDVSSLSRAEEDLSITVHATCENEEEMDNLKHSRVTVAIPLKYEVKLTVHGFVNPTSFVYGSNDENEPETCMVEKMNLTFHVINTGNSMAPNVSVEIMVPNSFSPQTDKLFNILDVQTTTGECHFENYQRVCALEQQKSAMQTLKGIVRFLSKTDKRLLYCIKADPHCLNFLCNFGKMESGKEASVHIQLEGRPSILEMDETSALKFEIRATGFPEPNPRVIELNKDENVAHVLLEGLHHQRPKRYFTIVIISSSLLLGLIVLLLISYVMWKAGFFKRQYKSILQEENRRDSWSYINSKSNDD

[3] = superoxide lowering in aged yeast cells, pilot screen, validation compound set (AID 2706;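 active = superoxide response below 65% of plate, a cut near 3 SD across the whole screen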;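 note: yeast exposed to compound for one week at 30 degrees C before staining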;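 for superoxide response (% of plate): 100% = mean of all compound wells on the same plate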); details: S. cerevisiae aging, superoxide DHE fluorescence; at 10 µM, stronger effect = lower value
[4] = target: Beta-adrenergic receptor kinase 1 (Homo sapiens) (UniProt P25098); experiment: GRK2 binders displacing RNA aptamer, biochemical, validation, human GRK2, bead flow cytometry (AID 488806;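 active = aptamer binding inhibition above 30%, about 3 SD of noise from non-fluorescent compounds; inactive = inhibition at or below 30%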); details: bead-bound GRK2, FAM-aptamer displacement, at 10 µM, stronger effect = higher value
Beta-adrenergic receptor kinase 1 (Homo sapiens), sequence (P25098 whole entry, looked up): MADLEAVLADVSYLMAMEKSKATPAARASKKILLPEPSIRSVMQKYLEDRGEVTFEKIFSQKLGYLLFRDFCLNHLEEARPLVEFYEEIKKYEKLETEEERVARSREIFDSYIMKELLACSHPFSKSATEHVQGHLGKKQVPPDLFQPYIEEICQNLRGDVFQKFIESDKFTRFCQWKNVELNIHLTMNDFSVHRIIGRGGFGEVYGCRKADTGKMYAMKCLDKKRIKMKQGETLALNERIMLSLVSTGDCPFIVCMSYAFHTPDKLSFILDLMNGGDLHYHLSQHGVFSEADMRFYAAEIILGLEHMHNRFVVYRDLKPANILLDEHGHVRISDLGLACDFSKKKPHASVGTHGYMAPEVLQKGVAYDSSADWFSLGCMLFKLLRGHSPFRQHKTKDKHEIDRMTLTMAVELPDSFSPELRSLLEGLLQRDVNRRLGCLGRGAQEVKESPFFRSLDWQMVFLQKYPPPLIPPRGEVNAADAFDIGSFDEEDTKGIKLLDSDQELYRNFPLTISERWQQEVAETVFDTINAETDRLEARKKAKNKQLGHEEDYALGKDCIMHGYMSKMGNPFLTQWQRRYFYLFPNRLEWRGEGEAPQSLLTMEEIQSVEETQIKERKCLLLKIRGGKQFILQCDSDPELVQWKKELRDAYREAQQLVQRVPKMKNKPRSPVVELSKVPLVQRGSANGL

[5] = target: Beta-2 adrenergic receptor (Homo sapiens) (UniProt P07550); experiment: beta2AR agonists driving receptor internalization, pilot screen, cell-based, FAP fluorogen, flow cytometry, validation set (AID 504459;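 active = percent response above 42, roughly 3 SD of non-fluorescent test compounds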;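 note: agonist-driven loss of surface beta2AR via internalization measured by FAP dye flow cytometry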); details: Am2.2-beta2AR cells, FAP surface receptor flow cytometry; at 10 µM; stronger effect = higher value
Beta-2 adrenergic receptor (Homo sapiens), sequence (P07550 whole entry, looked up): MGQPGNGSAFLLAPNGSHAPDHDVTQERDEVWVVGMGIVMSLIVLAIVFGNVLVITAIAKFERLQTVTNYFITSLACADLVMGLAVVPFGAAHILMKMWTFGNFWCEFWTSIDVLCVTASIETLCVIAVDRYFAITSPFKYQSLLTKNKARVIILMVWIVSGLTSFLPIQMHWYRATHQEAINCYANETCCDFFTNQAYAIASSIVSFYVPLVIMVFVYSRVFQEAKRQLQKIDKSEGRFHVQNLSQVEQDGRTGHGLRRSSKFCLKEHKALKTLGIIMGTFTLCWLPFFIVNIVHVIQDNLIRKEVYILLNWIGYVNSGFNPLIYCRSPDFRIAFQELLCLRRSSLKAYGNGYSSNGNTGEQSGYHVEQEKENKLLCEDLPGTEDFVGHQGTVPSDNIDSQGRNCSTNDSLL

[6] = target: AP-2 complex subunit beta (Homo sapiens) (UniProt P63010); experiment: inhibitors of arrestin peptide binding to AP2, pilot screen, biochemical, validation set, GST-AP2 beads, flow cytometry (AID 504541;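 active = inhibition above 54%, about 3 SD of non-fluorescent compounds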;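 note: AP2 carries R879A mutation and is captured from E. coli lysate; bead-bound FITC arrestin peptide fluorescence measuring arrestin peptide binding to AP2; 0% = DMSO wells and 100% = excess unlabeled arrestin peptide control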); details: FITC arrestin peptide, at 10 µM, stronger effect = higher value, AP2 beta2 appendage fragment, R879A mutant
AP-2 complex subunit beta (Homo sapiens), sequence (P63010 whole entry, looked up, the tested form may be a part, one chain of several): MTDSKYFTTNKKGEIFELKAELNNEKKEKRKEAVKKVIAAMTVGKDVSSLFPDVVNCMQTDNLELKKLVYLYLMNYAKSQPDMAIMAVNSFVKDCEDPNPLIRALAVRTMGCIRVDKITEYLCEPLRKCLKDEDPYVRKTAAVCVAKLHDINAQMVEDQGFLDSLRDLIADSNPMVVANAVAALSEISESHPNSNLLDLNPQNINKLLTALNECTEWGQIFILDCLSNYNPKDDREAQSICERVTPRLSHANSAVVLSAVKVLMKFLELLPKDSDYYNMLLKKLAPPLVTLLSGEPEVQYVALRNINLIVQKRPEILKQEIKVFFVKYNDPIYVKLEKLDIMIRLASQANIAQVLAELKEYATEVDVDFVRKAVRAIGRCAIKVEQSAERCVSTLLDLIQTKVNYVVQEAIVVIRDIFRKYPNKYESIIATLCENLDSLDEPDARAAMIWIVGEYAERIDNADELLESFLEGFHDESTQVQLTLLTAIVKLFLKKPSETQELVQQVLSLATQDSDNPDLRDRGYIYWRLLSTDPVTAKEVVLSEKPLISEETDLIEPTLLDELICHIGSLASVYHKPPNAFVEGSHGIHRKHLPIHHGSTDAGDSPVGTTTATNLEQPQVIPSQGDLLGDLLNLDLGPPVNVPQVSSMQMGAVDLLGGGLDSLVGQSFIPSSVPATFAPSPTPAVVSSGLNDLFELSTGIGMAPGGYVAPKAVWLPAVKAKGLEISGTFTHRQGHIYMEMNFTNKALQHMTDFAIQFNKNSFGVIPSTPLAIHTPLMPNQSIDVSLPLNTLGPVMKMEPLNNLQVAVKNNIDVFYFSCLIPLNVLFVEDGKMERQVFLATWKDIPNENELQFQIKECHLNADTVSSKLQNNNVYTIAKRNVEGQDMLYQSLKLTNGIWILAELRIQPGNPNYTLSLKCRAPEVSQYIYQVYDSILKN

[7] = yeast V-ATPase proton transport modulators, S. cerevisiae, pHLuorin, HTS validation (AID 504600; in the data active = response above about 15%;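 note: plate controls were DMSO for no effect and reference compound for full effect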); details: S. cerevisiae pHLuorin cytosolic pH, at 10 µM, stronger effect = higher value
[8] = test system: anti-desmoglein-3 scFv antibody binding to human DSG3; experiment: inhibitors of anti-DSG3 scFv binding to DSG3, pilot screen, biochemical, validation compound set, bead-based, flow cytometry (AID 588368;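 active = binding below the plate cutoff, the plate median minus 3 SD, with a reading above zero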;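 note: signal is the median channel fluorescence of bead-bound GFP antibody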); details: Protein G beads, DSG3-Fc, scFv-GFP binding, at 10 µM, stronger effect = lower value
[9] = inhibitors of fungal efflux pumps CDR1, CDR2, MDR1, pilot screen, validation compound set, multiplex, phenotypic (AID 588506;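 active = efflux inhibition above 0.42, the validation set average plus 4 SD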;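 note: Nile Red retained in cells so higher fluorescence means more efflux inhibition; 0 = negative control wells and 1 = enniatin B 25 µM full block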); details: S. cerevisiae pump-expressing triplex, Nile Red efflux flow cytometry; at 10 µM; stronger effect = higher value; the pumps come from Candida albicans
[10] = target: ATP-binding cassette sub-family B member 6 (Homo sapiens) (UniProt Q9NP58); experiment: ABCB6 transporter inhibitors, pilot screen, K562-ABCB6 cells, flow cytometry, validation set (AID 588550); details: K562-ABCB6 porphyrin accumulation, 1 h, at 10 µM, stronger effect = higher value;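 note: 0% = DMSO wells and 100% = benzethonium chloride 70 µM positive control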
ATP-binding cassette sub-family B member 6 (Homo sapiens), sequence (Q9NP58 whole entry, looked up): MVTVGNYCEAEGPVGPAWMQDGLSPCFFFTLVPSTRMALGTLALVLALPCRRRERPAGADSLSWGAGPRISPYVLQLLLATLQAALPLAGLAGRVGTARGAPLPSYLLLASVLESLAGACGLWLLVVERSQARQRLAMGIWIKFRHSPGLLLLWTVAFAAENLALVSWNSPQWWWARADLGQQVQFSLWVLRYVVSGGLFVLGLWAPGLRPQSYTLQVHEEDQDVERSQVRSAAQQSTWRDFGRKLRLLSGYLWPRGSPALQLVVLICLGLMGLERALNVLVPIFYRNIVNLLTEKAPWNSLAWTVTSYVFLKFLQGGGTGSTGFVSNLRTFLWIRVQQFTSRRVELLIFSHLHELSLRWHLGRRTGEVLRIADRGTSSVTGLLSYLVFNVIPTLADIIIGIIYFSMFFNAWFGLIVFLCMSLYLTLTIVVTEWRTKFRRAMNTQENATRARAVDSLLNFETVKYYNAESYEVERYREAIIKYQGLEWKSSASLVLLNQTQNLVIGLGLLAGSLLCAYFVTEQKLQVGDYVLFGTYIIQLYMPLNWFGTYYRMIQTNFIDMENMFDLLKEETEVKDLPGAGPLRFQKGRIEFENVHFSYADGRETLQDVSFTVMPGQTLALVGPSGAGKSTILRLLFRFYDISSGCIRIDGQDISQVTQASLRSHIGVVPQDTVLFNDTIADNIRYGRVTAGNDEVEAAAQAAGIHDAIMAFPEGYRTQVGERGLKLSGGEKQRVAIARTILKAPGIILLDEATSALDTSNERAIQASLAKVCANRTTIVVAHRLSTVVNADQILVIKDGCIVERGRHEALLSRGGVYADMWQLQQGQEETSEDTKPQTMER

[11] = promoters of myeloid differentiation in arrested cells, primary screen, cell-based, GFP/MAC1 double positive, flow cytometry, validation set (AID 588685;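 active = differentiation response of at least 50%, scaled between solvent and reference control, from cells with both markers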;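 note: compound exposure lasts four days before antibody staining and flow analysis; 0% = DMSO wells and 100% = 5 µM fulvestrant positive control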); details: ER-HoxA9 marrow cells, stronger effect = higher value, normalized: vehicle 0, fulvestrant 100

CCN(Cc1cnn(C)c1)Cc1nc(C(c2ccccc2)c2ccccc2)no1
61.8%: double positive events [1]
inactive: vesicle binding response [1] 168% | inhibition [2] 7.4% | superoxide response (% of plate) [3] 120% | aptamer binding inhibition [4] -5% | response [5] -21.6% | inhibition [6] -13.6% | response [7] -8.11% | binding (% of control) [8] 98.8% | efflux inhibition (fraction of control) [9] -0.04 | inhibition [10] 1% | differentiation response [11] 16.7%

COc1ccc(-c2c(C)c3ccc(OCC(C)=O)cc3oc2=O)cc1
inactive: vesicle binding response [1] 128% | inhibition [2] 3.49% | superoxide response (% of plate) [3] 113% | aptamer binding inhibition [4] 6% | inhibition [6] -9.08% | response [7] -2.13% | binding (% of control) [8] 103% | efflux inhibition (fraction of control) [9] -0.05 | inhibition [10] 9% | differentiation response [11] 3.03%
46.6%: double positive events [1]

CCOC(=O)c1cc2cc3ccccc3cc2[nH]1
inactive: vesicle binding response [1] 334% | inhibition [2] -1.79% | superoxide response (% of plate) [3] 81.1% | aptamer binding inhibition [4] 1% | response [5] 15.9% | inhibition [6] -6.18% | response [7] -1.49% | binding (% of control) [8] 99.1% | efflux inhibition (fraction of control) [9] -0.1 | inhibition [10] 6% | differentiation response [11] 7.2%
70.4%: double positive events [1]

O=C(O)C[C@@H](O)C(=O)O
56.6%: double positive events [1]
inactive: vesicle binding response [1] 193% | inhibition [2] 0.69% | superoxide response (% of plate) [3] 104% | aptamer binding inhibition [4] 2% | inhibition [6] -10.9% | response [7] -4.82% | binding (% of control) [8] 102% | efflux inhibition (fraction of control) [9] -0.2 | inhibition [10] 4% | differentiation response [11] 6.26%

Cn1c(=O)c2c(nc(SCCN3CCCCC3)n2C)n(C)c1=O
61.5%: double positive events [1]
inactive: vesicle binding response [1] 176% | inhibition [2] -0.27% | superoxide response (% of plate) [3] 85.5% | aptamer binding inhibition [4] -3% | response [5] -25.4% | inhibition [6] -6.3% | response [7] 1.6% | binding (% of control) [8] 110% | efflux inhibition (fraction of control) [9] -0.13 | inhibition [10] -2% | differentiation response [11] -11.9%

COc1ccc(/C=C2\CCc3ccccc3C2=O)c(OC)c1OC
68.5%: double positive events [1]
inactive: vesicle binding response [1] 262% | inhibition [2] 2.3% | superoxide response (% of plate) [3] 94.8% | aptamer binding inhibition [4] 3% | response [5] -0.85% | inhibition [6] -2.94% | response [7] 5.35% | binding (% of control) [8] 102% | efflux inhibition (fraction of control) [9] 0.15 | inhibition [10] 5% | differentiation response [11] 31.2%

CC1(C)O[C@@H]2C[C@H]3[C@@H]4CCC5=CC(=O)C=C[C@]5(C)[C@@]4(F)[C@@H](O)C[C@]3(C)[C@]2(C(=O)CO)O1
61.2%: double positive events [1]
inactive: vesicle binding response [1] 123% | inhibition [2] 0.25% | superoxide response (% of plate) [3] 91.8% | aptamer binding inhibition [4] -1% | response [5] 10.2% | inhibition [6] -3.89% | response [7] -1.77% | binding (% of control) [8] 107% | efflux inhibition (fraction of control) [9] -0.22 | inhibition [10] 2% | differentiation response [11] 40.8%

O=C(/C=C/c1ccc2c(c1)OCO2)c1ccccn1
inactive: vesicle binding response [1] 181% | inhibition [2] 4.84% | superoxide response (% of plate) [3] 89.8% | aptamer binding inhibition [4] 1% | response [5] -23.4% | inhibition [6] -13% | response [7] -4.66% | binding (% of control) [8] 102% | efflux inhibition (fraction of control) [9] 0 | inhibition [10] -8% | differentiation response [11] -5.97%
60.4%: double positive events [1]

CC1(C)CC(CC(=O)Nc2nccs2)(c2ccccc2)CCO1 (configuration not stated)
inactive: vesicle binding response [1] 182% | inhibition [2] 4.42% | superoxide response (% of plate) [3] 103% | aptamer binding inhibition [4] -7% | inhibition [6] -9.2% | response [7] 5.11% | binding (% of control) [8] 96.4% | efflux inhibition (fraction of control) [9] 0.18 | inhibition [10] 8% | differentiation response [11] 1.41%
51.5%: double positive events [1]

O=P(c1ccccc1)(c1ccccc1)c1nc(-c2ccc(Cl)cc2)oc1N1CCOCC1
57.7%: double positive events [1]
active: efflux inhibition (fraction of control) [9] 0.435
inactive: vesicle binding response [1] 148% | inhibition [2] 4.27% | superoxide response (% of plate) [3] 135% | aptamer binding inhibition [4] 2% | response [5] -13.6% | inhibition [6] 7.65% | response [7] 3.02% | binding (% of control) [8] 105% | inhibition [10] -3% | differentiation response [11] -3.11%

Cc1ccc(OCCSc2ncccn2)c(C)c1
49.1%: double positive events [1]
inactive: vesicle binding response [1] 186% | inhibition [2] 3.49% | superoxide response (% of plate) [3] 114% | aptamer binding inhibition [4] 1% | inhibition [6] -11.2% | response [7] 12.3% | binding (% of control) [8] 98% | efflux inhibition (fraction of control) [9] 0.14 | inhibition [10] 10% | differentiation response [11] -13.1%

CN1[C@@H](CC(=O)c2ccccc2)CCC[C@H]1C[C@H](O)c1ccccc1
inactive: vesicle binding response [1] 176% | inhibition [2] 6.4% | superoxide response (% of plate) [3] 93.3% | aptamer binding inhibition [4] 4% | response [5] 12.9% | inhibition [6] -9.53% | response [7] 3.14% | binding (% of control) [8] 103% | efflux inhibition (fraction of control) [9] -0.06 | inhibition [10] 3% | differentiation response [11] -0.8%
61.3%: double positive events [1]

CC(=O)CCc1oc2ccccc2c1-c1ccccc1
62.1%: double positive events [1]
inactive: vesicle binding response [1] 172% | inhibition [2] 0.59% | outcome [3] | aptamer binding inhibition [4] -3% | response [5] -37.7% | inhibition [6] -8% | response [7] -1.06% | binding (% of control) [8] 108% | efflux inhibition (fraction of control) [9] 0.12 | inhibition [10] 7% | differentiation response [11] -1.05%
